Measured values taken from article PMC7862700, “An all-to-all approach to the identification of sequence-specific readers for epigenetic DNA modifications on cytosine”.

Assays:
Experiment in all cases: DAPPL (digital affinity profiling via proximity ligation, sequencing); 10 mM Tris-HCl pH 7.5, 50 mM NaCl, 1 mM DTT, 4% glycerol, room temperature, 30 min; GST-TFs on glutathione beads, 16-mer random dsDNA library, 0.1% formaldehyde crosslink after washing; high values mean tight binding
Settings in all cases: protein: recombinant; tags: N-terminal GST; dsDNA, one strand shown
ERF = biological target: T1, ERF (Homo sapiens, UniProt P50548 1-548)
T1 sequence: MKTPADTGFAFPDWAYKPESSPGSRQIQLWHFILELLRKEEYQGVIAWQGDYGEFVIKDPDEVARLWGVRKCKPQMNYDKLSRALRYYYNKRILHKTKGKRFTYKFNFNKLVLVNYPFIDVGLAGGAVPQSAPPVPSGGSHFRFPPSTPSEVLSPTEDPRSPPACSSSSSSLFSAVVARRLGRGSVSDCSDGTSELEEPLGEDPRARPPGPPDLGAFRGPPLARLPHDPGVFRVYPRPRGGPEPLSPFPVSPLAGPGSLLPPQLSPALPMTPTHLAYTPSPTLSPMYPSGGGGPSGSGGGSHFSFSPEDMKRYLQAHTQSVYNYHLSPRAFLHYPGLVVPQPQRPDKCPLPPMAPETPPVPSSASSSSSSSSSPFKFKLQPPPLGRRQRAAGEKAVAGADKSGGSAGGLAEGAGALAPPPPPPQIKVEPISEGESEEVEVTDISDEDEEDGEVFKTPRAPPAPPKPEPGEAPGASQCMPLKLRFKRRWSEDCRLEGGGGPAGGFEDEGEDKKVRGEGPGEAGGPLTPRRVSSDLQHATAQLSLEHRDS
In short: (§1)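 Sequencing on an Illumina NextSeq500 followed washing, crosslinking with 0.1% formaldehyde, proximity ligation (BsaI/T4 ligase, 1 h, 37 °C) and PCR amplification of pools that had been incubated for 30 min at room temperature with 200 nmole of a random double-stranded 16-mer DNA library in Tris/NaCl/DTT/glycerol buffer. Each pool held DNA-barcoded human transcription factors, expressed in yeast as GST fusions and captured on glutathione beads, plus a tag-only sample. Binding signal is a hexamer's read frequency for a factor divided by its frequency in the tag-only sample.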

ETV3L = biological target: T2, ETV3L (Homo sapiens, UniProt Q6ZN32 1-361)
T2 sequence: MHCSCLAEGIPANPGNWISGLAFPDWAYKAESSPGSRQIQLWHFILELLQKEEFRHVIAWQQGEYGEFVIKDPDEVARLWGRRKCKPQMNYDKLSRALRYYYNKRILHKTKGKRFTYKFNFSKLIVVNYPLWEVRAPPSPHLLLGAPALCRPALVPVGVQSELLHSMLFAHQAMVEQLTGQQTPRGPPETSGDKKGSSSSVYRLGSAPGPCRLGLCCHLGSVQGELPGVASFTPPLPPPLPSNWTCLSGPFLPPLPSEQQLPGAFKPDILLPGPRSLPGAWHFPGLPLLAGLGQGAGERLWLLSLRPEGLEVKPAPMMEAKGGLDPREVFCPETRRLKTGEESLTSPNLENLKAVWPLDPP
In short: as §1

ETS2 = biological target: T3, ETS2 (Homo sapiens, UniProt P15036 1-469)
T3 sequence: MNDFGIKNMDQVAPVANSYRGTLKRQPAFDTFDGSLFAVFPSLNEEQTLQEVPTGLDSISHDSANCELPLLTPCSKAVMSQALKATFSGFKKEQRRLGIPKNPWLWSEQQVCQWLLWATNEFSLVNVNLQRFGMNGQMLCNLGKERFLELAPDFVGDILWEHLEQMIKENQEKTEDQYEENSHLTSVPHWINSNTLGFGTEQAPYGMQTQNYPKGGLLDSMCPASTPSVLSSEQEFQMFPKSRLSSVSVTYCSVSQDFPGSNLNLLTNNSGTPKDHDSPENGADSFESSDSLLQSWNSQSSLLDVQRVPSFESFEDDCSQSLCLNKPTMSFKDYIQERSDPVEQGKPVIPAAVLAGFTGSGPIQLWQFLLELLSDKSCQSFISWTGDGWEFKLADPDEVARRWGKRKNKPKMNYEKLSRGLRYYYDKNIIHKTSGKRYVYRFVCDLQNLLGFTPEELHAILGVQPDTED
In short: as §1

SPDEF = biological target: T4, SPDEF (Homo sapiens, UniProt O95238 1-335)
T4 sequence: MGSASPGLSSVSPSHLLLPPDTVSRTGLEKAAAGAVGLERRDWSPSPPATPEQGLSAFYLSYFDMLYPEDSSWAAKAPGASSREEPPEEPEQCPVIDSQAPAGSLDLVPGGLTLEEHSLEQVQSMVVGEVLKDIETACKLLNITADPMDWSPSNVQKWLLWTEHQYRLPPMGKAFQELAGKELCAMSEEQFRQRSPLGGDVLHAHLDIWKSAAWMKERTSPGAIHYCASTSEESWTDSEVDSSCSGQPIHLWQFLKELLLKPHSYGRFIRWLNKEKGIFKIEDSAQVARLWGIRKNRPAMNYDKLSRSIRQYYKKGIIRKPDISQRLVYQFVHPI
In short: as §1

ETV7 = biological target: T5, ETV7 (Homo sapiens, UniProt Q9Y603 1-341)
T5 sequence: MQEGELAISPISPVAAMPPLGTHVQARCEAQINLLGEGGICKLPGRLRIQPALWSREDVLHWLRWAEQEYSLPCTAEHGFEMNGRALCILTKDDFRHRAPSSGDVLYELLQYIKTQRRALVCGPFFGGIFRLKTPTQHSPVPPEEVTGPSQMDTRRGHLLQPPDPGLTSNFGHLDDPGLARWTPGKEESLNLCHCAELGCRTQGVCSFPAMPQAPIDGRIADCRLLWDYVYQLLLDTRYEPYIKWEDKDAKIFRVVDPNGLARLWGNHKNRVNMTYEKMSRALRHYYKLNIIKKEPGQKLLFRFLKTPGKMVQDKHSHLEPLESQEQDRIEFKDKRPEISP
In short: as §1

ELF5 = biological target: T6, ELF5 (Homo sapiens, UniProt Q9UKW6-2 1-255)
T6 sequence: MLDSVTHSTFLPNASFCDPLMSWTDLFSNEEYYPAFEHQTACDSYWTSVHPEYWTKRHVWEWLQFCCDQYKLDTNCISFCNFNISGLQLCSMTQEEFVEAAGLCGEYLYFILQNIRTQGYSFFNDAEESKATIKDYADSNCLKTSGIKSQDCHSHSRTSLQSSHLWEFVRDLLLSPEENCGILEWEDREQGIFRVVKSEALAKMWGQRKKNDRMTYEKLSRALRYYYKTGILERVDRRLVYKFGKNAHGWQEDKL
In short: as §1

ETV3 = biological target: T7, ETV3 (Homo sapiens, UniProt P41162-2 1-143)
T7 sequence: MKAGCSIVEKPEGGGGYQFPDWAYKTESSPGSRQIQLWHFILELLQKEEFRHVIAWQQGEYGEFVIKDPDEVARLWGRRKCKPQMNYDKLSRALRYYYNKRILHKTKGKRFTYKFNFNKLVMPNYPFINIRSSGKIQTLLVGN
In short: as §1

ETV6 = ETV6 (Homo sapiens, UniProt P41212 1-452)
In short: as §1

Chain of ETV6 (P41212 whole entry): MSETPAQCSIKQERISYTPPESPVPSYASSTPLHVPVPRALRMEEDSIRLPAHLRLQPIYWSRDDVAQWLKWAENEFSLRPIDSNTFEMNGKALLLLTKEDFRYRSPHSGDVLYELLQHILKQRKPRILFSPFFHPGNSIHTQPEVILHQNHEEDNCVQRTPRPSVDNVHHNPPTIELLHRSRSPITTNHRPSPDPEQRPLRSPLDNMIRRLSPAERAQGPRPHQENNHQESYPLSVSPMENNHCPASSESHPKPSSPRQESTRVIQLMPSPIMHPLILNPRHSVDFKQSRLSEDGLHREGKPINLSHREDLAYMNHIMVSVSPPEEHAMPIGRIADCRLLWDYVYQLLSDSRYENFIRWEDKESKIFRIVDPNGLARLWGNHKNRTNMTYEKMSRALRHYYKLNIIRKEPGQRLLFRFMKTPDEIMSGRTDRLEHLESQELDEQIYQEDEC

Sequence | binding signal (ERF) | binding signal (ETV3L) | binding signal (ETS2) | binding signal (SPDEF) | binding signal (ETV7) | binding signal (ELF5) | binding signal (ETV3) | binding signal (ETV6)
CCGCGT | 1.08 fold enrichment (6-mer frequency, TF over GST control) | 1.11 fold enrichment (6-mer frequency, TF over GST control) | 1.13 fold enrichment (6-mer frequency, TF over GST control) | 1.12 fold enrichment (6-mer frequency, TF over GST control) | 1.21 fold enrichment (6-mer frequency, TF over GST control) | 1.27 fold enrichment (6-mer frequency, TF over GST control) | 1.13 fold enrichment (6-mer frequency, TF over GST control) | 1.16 fold enrichment (6-mer frequency, TF over GST control)
GTCTTA | 1.12 fold enrichment (6-mer frequency, TF over GST control) | 1.21 fold enrichment (6-mer frequency, TF over GST control) | 1.16 fold enrichment (6-mer frequency, TF over GST control) | 1.17 fold enrichment (6-mer frequency, TF over GST control) | 1.21 fold enrichment (6-mer frequency, TF over GST control) | 1.18 fold enrichment (6-mer frequency, TF over GST control) | 1.23 fold enrichment (6-mer frequency, TF over GST control) | 1.11 fold enrichment (6-mer frequency, TF over GST control)
TATAGA | 1.06 fold enrichment (6-mer frequency, TF over GST control) | 1.18 fold enrichment (6-mer frequency, TF over GST control) | 1.04 fold enrichment (6-mer frequency, TF over GST control) | 1.14 fold enrichment (6-mer frequency, TF over GST control) | 1.08 fold enrichment (6-mer frequency, TF over GST control) | 1.09 fold enrichment (6-mer frequency, TF over GST control) | 1.07 fold enrichment (6-mer frequency, TF over GST control) | 1.11 fold enrichment (6-mer frequency, TF over GST control)
TATAAC | 1.18 fold enrichment (6-mer frequency, TF over GST control) | 1.21 fold enrichment (6-mer frequency, TF over GST control) | 1.25 fold enrichment (6-mer frequency, TF over GST control) | 1.25 fold enrichment (6-mer frequency, TF over GST control) | 1.26 fold enrichment (6-mer frequency, TF over GST control) | 1.25 fold enrichment (6-mer frequency, TF over GST control) | 1.25 fold enrichment (6-mer frequency, TF over GST control) | 1.19 fold enrichment (6-mer frequency, TF over GST control)
CACAAA | 1.18 fold enrichment (6-mer frequency, TF over GST control) | 1.16 fold enrichment (6-mer frequency, TF over GST control) | 1.16 fold enrichment (6-mer frequency, TF over GST control) | 1.12 fold enrichment (6-mer frequency, TF over GST control) | 1.01 fold enrichment (6-mer frequency, TF over GST control) | 1.1 fold enrichment (6-mer frequency, TF over GST control) | 1.09 fold enrichment (6-mer frequency, TF over GST control) | 1.08 fold enrichment (6-mer frequency, TF over GST control)
ACTCCT | 1.45 fold enrichment (6-mer frequency, TF over GST control) | 1.54 fold enrichment (6-mer frequency, TF over GST control) | 1.52 fold enrichment (6-mer frequency, TF over GST control) | 1.42 fold enrichment (6-mer frequency, TF over GST control) | 1.52 fold enrichment (6-mer frequency, TF over GST control) | 1.42 fold enrichment (6-mer frequency, TF over GST control) | 1.43 fold enrichment (6-mer frequency, TF over GST control) | 1.42 fold enrichment (6-mer frequency, TF over GST control)
TAGAAG | 1.42 fold enrichment (6-mer frequency, TF over GST control) | 1.17 fold enrichment (6-mer frequency, TF over GST control) | 1.12 fold enrichment (6-mer frequency, TF over GST control) | 1.06 fold enrichment (6-mer frequency, TF over GST control) | 1.24 fold enrichment (6-mer frequency, TF over GST control) | 1.12 fold enrichment (6-mer frequency, TF over GST control) | 1.12 fold enrichment (6-mer frequency, TF over GST control) | 1.17 fold enrichment (6-mer frequency, TF over GST control)
ACCATA | 1.15 fold enrichment (6-mer frequency, TF over GST control) | 1.25 fold enrichment (6-mer frequency, TF over GST control) | 1.17 fold enrichment (6-mer frequency, TF over GST control) | 1.17 fold enrichment (6-mer frequency, TF over GST control) | 1.11 fold enrichment (6-mer frequency, TF over GST control) | 1.15 fold enrichment (6-mer frequency, TF over GST control) | 1.19 fold enrichment (6-mer frequency, TF over GST control) | 1.16 fold enrichment (6-mer frequency, TF over GST control)
